# In the supplement of paper PMC8728848:
# The sample as a whole holds a higher share of the strongest signals than the screen did.
# B1: Mincle (Bos taurus) (protein)
# chain: MNSSTSPASQTERRCFSFQLFSWAIAGTSILLLSACFITRCVVTYSIFQLCDEKKFQPPGDSMELSCYNDGSGSVKNCCPLKWFHFQSSCYLFSPDTMSWRASLKNCSSMGAHLVVINTQEEQEFLYYTKPRKKEFYIGLTDQVTEGQWQWVDGTPFTKSLSFWDAGEPNNLVIVEDCATIRDSSNPRQNWNDVPCFFNMFRVCEMPERKI
# How the values were obtained:
# Experiment in all cases: glycan array binding signal (z-score within array); higher = stronger binding
# Settings in all cases: glycan notation: IUPAC condensed, linker removed
# Gal6P(b1-4)GlcNAc = molecular target: Gal6P(b1-4)GlcNAc
# Outline: (§1)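 The Consortium for Functional Glycomics database supplied 3228 glycan arrays, of which those lacking an available protein sequence were dropped. The binding signal, a within-array Z-score, was averaged across arrays of the same protein sequence and across linkers. Negative scores can be read as non-binding.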
# GalNAc(a1-3)Gal = molecular target: GalNAc(a1-3)Gal
# Outline: as §1
# GalNAc(a1-3)GalNAc = molecular target: GalNAc(a1-3)GalNAc
# Outline: as §1
# GalNAc(b1-4)GlcNAc = molecular target: GalNAc(b1-4)GlcNAc
# Outline: as §1
# [1] = molecular target: GlcNAc(a1-4)Gal(b1-4)GlcNAc(b1-3)Gal(b1-4)GlcNAc(b1-3)Gal(b1-4)GlcNAc
# Outline: as §1
# [2] = molecular target: GlcNAc(b1-3)Gal(b1-4)GlcNAc(b1-2)[GlcNAc(b1-3)Gal(b1-4)GlcNAc(b1-6)]Man(a1-6)[GlcNAc(b1-3)Gal(b1-4)GlcNAc(b1-2)Man(a1-3)]Man(b1-4)GlcNAc(b1-4)GlcNAc
# Outline: as §1
# [3] = molecular target: GlcNAc(b1-3)Gal(b1-4)GlcNAc(b1-3)Gal(b1-4)GlcNAc
# Outline: as §1
# [4] = molecular target: GlcNAc(b1-3)Gal(b1-4)GlcNAc(b1-3)Gal(b1-4)GlcNAc(b1-3)Gal(b1-4)GlcNAc(b1-2)Man(a1-3)[GlcNAc(b1-3)Gal(b1-4)GlcNAc(b1-3)Gal(b1-4)GlcNAc(b1-3)Gal(b1-4)GlcNAc(b1-2)Man(a1-6)]Man(b1-4)GlcNAc(b1-4)[Fuc(a1-6)]GlcNAc
# Outline: as §1
# [5] = molecular target: GlcNAc(b1-3)Gal(b1-4)GlcNAc(b1-3)[GlcNAc(b1-3)Gal(b1-4)GlcNAc(b1-3)]GalNAc
# Outline: as §1
# [6] = molecular target: GlcNAc(b1-3)[GlcNAc(b1-4)][GlcNAc(b1-6)]GlcNAc
# Outline: as §1
# [7] = molecular target: GlcNAc(b1-3)[GlcNAc(b1-6)]GalNAc
# Outline: as §1
# [8] = molecular target: GlcNAc(b1-4)GlcNAc(b1-4)GlcNAc
# Outline: as §1
# Kdn(a2-3)Gal(b1-3)GlcNAc = molecular target: Kdn(a2-3)Gal(b1-3)GlcNAc
# Outline: as §1
# [9] = molecular target: Man(a1-2)Man(a1-2)Man(a1-3)Man
# Outline: as §1
# [10] = molecular target: Man(a1-2)Man(a1-2)Man(a1-6)[Man(a1-3)]Man
# Outline: as §1
# Man(a1-2)Man(a1-3)Man = molecular target: Man(a1-2)Man(a1-3)Man
# Outline: as §1
# [11] = molecular target: Man(a1-2)Man(a1-3)[Man(a1-2)Man(a1-6)]Man
# Outline: as §1
# [12] = molecular target: Man(a1-2)Man(a1-3)[Man(a1-2)Man(a1-6)]Man(a1-6)[Man(a1-2)Man(a1-2)Man(a1-3)]Man
# Outline: as §1
# [13] = molecular target: Man(a1-2)Man(a1-6)[Man(a1-3)]Man(a1-6)[Man(a1-2)Man(a1-2)Man(a1-3)]Man(b1-4)GlcNAc(b1-4)GlcNAc
# Outline: as §1
# Man(a1-3)[Man(a1-6)]Man = molecular target: Man(a1-3)[Man(a1-6)]Man
# Outline: as §1
# [14] = molecular target: Man(a1-3)[Man(a1-6)]Man(a1-6)[Man(a1-2)Man(a1-3)]Man(b1-4)GlcNAc(b1-4)GlcNAc
# Outline: as §1
# [15] = molecular target: Neu5Ac(a2-3)Gal(b1-3)GalNAc(b1-4)Gal(b1-4)Glc
# Outline: as §1
# [16] = molecular target: Neu5Ac(a2-3)Gal(b1-3)GlcNAc6S
# Outline: as §1
# [17] = molecular target: Neu5Ac(a2-3)Gal(b1-3)[GlcNAc(b1-6)]GalNAc
# Outline: as §1
# [18] = molecular target: Neu5Ac(a2-3)Gal(b1-3)[Neu5Ac(a2-6)]GalNAc
# Outline: as §1
# [19] = molecular target: Neu5Ac(a2-3)Gal(b1-4)GlcNAc(b1-2)Man(a1-3)[GlcNAc(b1-4)][Neu5Ac(a2-3)Gal(b1-4)GlcNAc(b1-2)Man(a1-6)]Man(b1-4)GlcNAc(b1-4)GlcNAc
# Outline: as §1
# [20] = molecular target: Neu5Ac(a2-3)Gal(b1-4)GlcNAc(b1-3)Gal(b1-3)GlcNAc
# Outline: as §1
# [21] = molecular target: Neu5Ac(a2-3)Gal(b1-4)GlcNAc(b1-3)Gal(b1-4)GlcNAc(b1-3)Gal(b1-4)GlcNAc(b1-2)Man(a1-3)[Neu5Ac(a2-3)Gal(b1-4)GlcNAc(b1-3)Gal(b1-4)GlcNAc(b1-3)Gal(b1-4)GlcNAc(b1-2)Man(a1-6)]GalNAc
# Outline: as §1
# [22] = molecular target: Neu5Ac(a2-3)Gal(b1-4)[Fuc(a1-3)]GlcNAc(b1-6)[Gal(b1-3)]GalNAc
# Outline: as §1
# [23] = molecular target: Neu5Ac(a2-6)Gal(b1-4)GlcNAc(b1-2)Man(a1-3)[Neu5Ac(a2-6)Gal(b1-4)GlcNAc(b1-2)Man(a1-6)]Man(b1-4)GlcNAc(b1-4)[Fuc(a1-6)]GlcNAc
# Outline: as §1
# [24] = molecular target: Neu5Ac(a2-6)Gal(b1-4)GlcNAc(b1-2)Man(a1-6)Man(b1-4)GlcNAc(b1-4)GlcNAc
# Outline: as §1
# [25] = molecular target: Neu5Ac(a2-6)Gal(b1-4)GlcNAc(b1-6)GalNAc
# Outline: as §1
binder,measurement,setting,value
B1,glycan array binding signal (z-score),Gal6P(b1-4)GlcNAc,-0.035
same,glycan array binding signal (z-score),GalNAc(a1-3)Gal,-1.18
same,glycan array binding signal (z-score),GalNAc(a1-3)GalNAc,0.166
same,glycan array binding signal (z-score),GalNAc(b1-4)GlcNAc,-0.149
same,glycan array binding signal (z-score),[1],0.104
same,glycan array binding signal (z-score),[2],1.42
same,glycan array binding signal (z-score),[3],-0.57
same,glycan array binding signal (z-score),[4],-0.142
same,glycan array binding signal (z-score),[5],0.084
same,glycan array binding signal (z-score),[6],5.17
same,glycan array binding signal (z-score),[7],0.888
same,glycan array binding signal (z-score),[8],-0.899
same,glycan array binding signal (z-score),Kdn(a2-3)Gal(b1-3)GlcNAc,0.033
same,glycan array binding signal (z-score),[9],6.56
same,glycan array binding signal (z-score),[10],4.79
same,glycan array binding signal (z-score),Man(a1-2)Man(a1-3)Man,3.01
same,glycan array binding signal (z-score),[11],7.29
same,glycan array binding signal (z-score),[12],3.54
same,glycan array binding signal (z-score),[13],0.474
same,glycan array binding signal (z-score),Man(a1-3)[Man(a1-6)]Man,6.16
same,glycan array binding signal (z-score),[14],3.43
same,glycan array binding signal (z-score),[15],-1.13
same,glycan array binding signal (z-score),[16],1.11
same,glycan array binding signal (z-score),[17],-0.595
same,glycan array binding signal (z-score),[18],-0.943
same,glycan array binding signal (z-score),[19],0.061
same,glycan array binding signal (z-score),[20],0.02
same,glycan array binding signal (z-score),[21],4.3
same,glycan array binding signal (z-score),[22],0.16
same,glycan array binding signal (z-score),[23],0.527
same,glycan array binding signal (z-score),[24],0.271
same,glycan array binding signal (z-score),[25],0.439
